Laboratory results from the supplement of paper PMC10849652.
About 7,900 targets were measured; listed, in parts, are those with a hit and a random draw of the rest. About 0.6% of all pairs of compound and target were hits. Unmarked numbers belong to inactive results.

Tests used:
Assay in all cases: log2 fold change, soluble protein after heating vs DMSO (PISA); higher = thermal stabilisation; K562 cells, 10 uM, 30 min; active = over 0.2 and 3.5 SD of the protein, either way, in both replicates (recomputed)
erlotinib = compound: C#Cc1cccc(Nc2ncnc3cc(OCCOC)c(OCCOC)cc23)c1 [erlotinib]
Procedure, shortened: (§1)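 K562 cells at 2×10^6 cells/mL were given 10 μM compound for 30 min. Aliquots then went through 3 min of heating across 48°C-58°C, were pooled, and were extracted in PBS with 0.5% NP-40 at 4°C, and the supernatant after 21,000xg for 90 min was quantified by TMTpro 16plex LC-MS/MS with channel sums equalised. Thermal stability relative to control samples, from duplicates, is given as log2 fold change.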

[1] = compound: C/C(=N\NC(=O)C1=CC(=CC=C1)S(=O)(=O)N2CCOCC2)/C3=C(C=CC(=C3)Cl)O
Procedure, shortened: as §1

[2] = compound: C1=CC(=C(C=C1Cl)C2=NC3=NC=CN=C3C(=N2)NC4=CC=NC=C4)F
Procedure, shortened: as §1

[3] = compound: C1=CC(=CC=C1C2=NC3=C(N2)C=C(C=C3)C(=O)N)OC4=CC=C(C=C4)Cl
Procedure, shortened: as §1

[4] = compound: C1=CC2=C(C=CC(=C2)/C=C\3/C(=O)NC(=NCC4=CC=CS4)S3)N=C1
Procedure, shortened: as §1

[5] = compound: C1=CC2=NC=CN=C2C=C1/C=C/3\C(=O)NC(=O)S3
Procedure, shortened: as §1

[6] = compound: C1=CC=C(C=C1)C2=NC(=C(N2)C3=CC=NC=C3)C4=CC(=C(C=C4)Cl)O
Procedure, shortened: as §1

[7] = compound: C1=CC=C2C(=C1)C3=NNC4=CC=CC(=C43)C2=O
Procedure, shortened: as §1

[8] = compound: C1CCN(C1)C(=O)NC2=CC=CC(=C2)NC3=NC=C(C(=N3)NCCC4=CN=CN4)Br
Procedure, shortened: as §1

[9] = compound: C1CN(CCC1(CC2=CC=C(C=C2)Cl)N)C3=NC=NC4=C3C=CN4
Procedure, shortened: as §1

## UBE2E3 (UniProt Q969T4)
Chain of UniProt Q969T4 (Q969T4 whole entry, looked up): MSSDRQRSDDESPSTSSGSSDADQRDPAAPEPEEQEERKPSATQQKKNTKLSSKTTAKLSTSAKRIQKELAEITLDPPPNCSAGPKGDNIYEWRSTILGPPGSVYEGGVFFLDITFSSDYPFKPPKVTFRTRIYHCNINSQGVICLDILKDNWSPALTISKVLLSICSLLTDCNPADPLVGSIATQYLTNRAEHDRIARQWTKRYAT
erlotinib
  log2 fold change: 0.063
[1]
  log2 fold change: 0.112
[2]
  log2 fold change: 0.152
[3]
  log2 fold change: -0.034
[4]
  log2 fold change: 0.083
[5]
  log2 fold change: 0.009
[6]
  log2 fold change: 0.014
[7]
  log2 fold change: 0.045
[8]
  log2 fold change: -0.028
[9]
  log2 fold change: -0.019

## TRMT2A (UniProt Q8IZ69)
erlotinib
  log2 fold change: 0
[1]
  log2 fold change: 0.069
[2]
  log2 fold change: -0.124
[3]
  log2 fold change: 0.07
[4]
  log2 fold change: -0.016
[5]
  log2 fold change: -0.009
[6]
  log2 fold change: -0.026
[7]
  log2 fold change: -0.09
[8]
  log2 fold change: 0.031
[9]
  log2 fold change: -0.011

## VPS35L (UniProt Q7Z3J2)
erlotinib
  log2 fold change: 0.011
[1]
  log2 fold change: -0.004
[2]
  log2 fold change: -0.072
[3]
  log2 fold change: 0.025
[4]
  log2 fold change: 0.044
[5]
  log2 fold change: 0.059
[6]
  log2 fold change: 0.014
[7]
  log2 fold change: 0.012
[8]
  log2 fold change: -0.047
[9]
  log2 fold change: 0.071

## TTI1 (UniProt O43156)
erlotinib
  log2 fold change: -0.078
[1]
  log2 fold change: 0.115
[2]
  log2 fold change: -0.015
[3]
  log2 fold change: -0.045
[4]
  log2 fold change: 0.057
[5]
  log2 fold change: 0.028
[6]
  log2 fold change: 0.029
[7]
  log2 fold change: 0.008
[8]
  log2 fold change: 0.019
[9]
  log2 fold change: 0.028

## TMEM214 (UniProt Q6NUQ4)
erlotinib
  log2 fold change: -0.068
[1]
  log2 fold change: 0.016
[2]
  log2 fold change: -0.019
[3]
  log2 fold change: 0.001
[4]
  log2 fold change: 0.015
[5]
  log2 fold change: 0.017
[6]
  log2 fold change: -0.044
[7]
  log2 fold change: -0.025
[8]
  log2 fold change: 0.009
[9]
  log2 fold change: -0.088

## TMEM263 (UniProt Q8WUH6)
erlotinib
  log2 fold change: 0.093
[1]
  log2 fold change: 0.024
[2]
  log2 fold change: 0.024
[3]
  log2 fold change: -0.012
[4]
  log2 fold change: 0.058
[5]
  log2 fold change: -0.013
[6]
  log2 fold change: 0.02
[7]
  log2 fold change: -0.101
[8]
  log2 fold change: 0.036
[9]
  log2 fold change: 0.022

## WDR41 (UniProt Q9HAD4)
erlotinib
  log2 fold change: 0.039
[1]
  log2 fold change: 0.038
[2]
  log2 fold change: 0.128
[3]
  log2 fold change: 0.026
[4]
  log2 fold change: -0.016
[5]
  log2 fold change: 0.019
[6]
  log2 fold change: -0.005
[7]
  log2 fold change: -0.07
[8]
  log2 fold change: -0.012
[9]
  log2 fold change: 0.073

## TTC38 (UniProt Q5R3I4)
erlotinib
  log2 fold change: 0.749 (active)
[1]
  log2 fold change: 0.032
[2]
  log2 fold change: 0.082
[3]
  log2 fold change: 0.072
[4]
  log2 fold change: 0.021
[5]
  log2 fold change: -0.002
[6]
  log2 fold change: 0.035
[7]
  log2 fold change: 0.09
[8]
  log2 fold change: -0.06
[9]
  log2 fold change: 0.025

## TYW1 (UniProt Q9NV66)
Chain of UniProt Q9NV66 (Q9NV66 whole entry, looked up): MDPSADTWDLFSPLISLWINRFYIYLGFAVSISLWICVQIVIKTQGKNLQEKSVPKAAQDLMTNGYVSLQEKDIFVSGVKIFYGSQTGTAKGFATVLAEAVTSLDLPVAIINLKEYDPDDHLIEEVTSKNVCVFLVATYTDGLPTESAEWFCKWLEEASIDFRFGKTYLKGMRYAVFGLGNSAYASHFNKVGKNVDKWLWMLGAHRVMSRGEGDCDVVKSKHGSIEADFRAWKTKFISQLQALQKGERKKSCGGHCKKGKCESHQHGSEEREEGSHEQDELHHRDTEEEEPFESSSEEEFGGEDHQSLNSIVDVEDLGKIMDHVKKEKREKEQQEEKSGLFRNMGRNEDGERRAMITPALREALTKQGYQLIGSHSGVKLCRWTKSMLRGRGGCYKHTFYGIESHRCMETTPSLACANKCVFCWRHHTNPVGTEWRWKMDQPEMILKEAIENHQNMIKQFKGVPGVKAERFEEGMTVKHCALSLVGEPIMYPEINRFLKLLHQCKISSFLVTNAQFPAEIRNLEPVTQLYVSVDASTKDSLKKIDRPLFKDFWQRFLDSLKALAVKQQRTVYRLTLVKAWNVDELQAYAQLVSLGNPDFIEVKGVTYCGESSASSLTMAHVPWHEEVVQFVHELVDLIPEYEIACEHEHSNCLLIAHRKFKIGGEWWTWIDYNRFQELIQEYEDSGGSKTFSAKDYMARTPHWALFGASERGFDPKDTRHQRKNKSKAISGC
erlotinib
  log2 fold change: -0.045
[1]
  log2 fold change: 0.012
[2]
  log2 fold change: 0.055
[3]
  log2 fold change: 0.057
[4]
  log2 fold change: 0.003
[5]
  log2 fold change: 0.009
[6]
  log2 fold change: 0.042
[7]
  log2 fold change: 0.057
[8]
  log2 fold change: -0.041
[9]
  log2 fold change: 0.022

## TRIM4 (UniProt Q9C037)
erlotinib
  log2 fold change: 0.004
[1]
  log2 fold change: 0.031
[2]
  log2 fold change: 0.035
[3]
  log2 fold change: -0.199
[4]
  log2 fold change: 0.002
[5]
  log2 fold change: -0.01
[6]
  log2 fold change: -0.029
[7]
  log2 fold change: 0.135
[8]
  log2 fold change: -0.111
[9]
  log2 fold change: -0.073

## UBE3D (UniProt Q7Z6J8)
Chain of UniProt Q7Z6J8 (Q7Z6J8 whole entry, looked up): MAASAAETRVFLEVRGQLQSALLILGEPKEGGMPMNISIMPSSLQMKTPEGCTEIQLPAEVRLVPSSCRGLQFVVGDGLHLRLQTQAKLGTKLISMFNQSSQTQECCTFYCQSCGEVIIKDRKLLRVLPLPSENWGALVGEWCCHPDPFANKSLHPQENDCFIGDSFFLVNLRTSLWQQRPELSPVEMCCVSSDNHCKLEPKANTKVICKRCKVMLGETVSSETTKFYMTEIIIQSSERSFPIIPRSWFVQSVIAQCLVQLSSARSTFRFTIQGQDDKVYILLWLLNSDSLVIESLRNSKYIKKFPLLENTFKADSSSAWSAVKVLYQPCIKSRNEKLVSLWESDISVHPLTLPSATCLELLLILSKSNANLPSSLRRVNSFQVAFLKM
erlotinib
  log2 fold change: -0.014
[1]
  log2 fold change: -0.018
[2]
  log2 fold change: 0.033
[3]
  log2 fold change: 0.022
[4]
  log2 fold change: 0.003
[5]
  log2 fold change: -0.076
[6]
  log2 fold change: 0.013
[7]
  log2 fold change: -0.006
[8]
  log2 fold change: -0.114
[9]
  log2 fold change: 0.079

## TOP2A isoform 4 (UniProt P11388)
erlotinib
  log2 fold change: 0.008
[1]
  log2 fold change: -0.124
[2]
  log2 fold change: -0.429
[3]
  log2 fold change: 0.094
[4]
  log2 fold change: -0.061
[5]
  log2 fold change: 0.23
[6]
  log2 fold change: 0.077
[7]
  log2 fold change: 0.053
[8]
  log2 fold change: 0.073
[9]
  log2 fold change: -0.219

## WAPL isoform 3 (UniProt Q7Z5K2)
erlotinib
  log2 fold change: 0.031
[1]
  log2 fold change: 0.017
[2]
  log2 fold change: 0.048
[3]
  log2 fold change: -0.037
[4]
  log2 fold change: 0.057
[5]
  log2 fold change: 0.144
[6]
  log2 fold change: 0.059
[7]
  log2 fold change: -0.012
[8]
  log2 fold change: -0.217
[9]
  log2 fold change: -0.062

## VPS33A (UniProt Q96AX1)
erlotinib
  log2 fold change: 0.025
[1]
  log2 fold change: 0.035
[2]
  log2 fold change: -0.054
[3]
  log2 fold change: -0.01
[4]
  log2 fold change: 0.057
[5]
  log2 fold change: 0.013
[6]
  log2 fold change: 0.005
[7]
  log2 fold change: -0.023
[8]
  log2 fold change: -0.051
[9]
  log2 fold change: -0.083

## UXT isoform 2 (UniProt Q9UBK9)
Chain of UniProt Q9UBK9 (Q9UBK9 whole entry, looked up): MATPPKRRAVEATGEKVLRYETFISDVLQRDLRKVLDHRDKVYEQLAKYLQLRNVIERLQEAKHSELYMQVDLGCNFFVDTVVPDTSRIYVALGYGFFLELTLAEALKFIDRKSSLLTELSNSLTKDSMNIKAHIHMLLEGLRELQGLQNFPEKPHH
erlotinib
  log2 fold change: 0.925 (active)
[1]
  log2 fold change: -0.263
[2]
  log2 fold change: 0.078
[3]
  log2 fold change: 0.113
[4]
  log2 fold change: 0.061
[5]
  log2 fold change: -0.044
[6]
  log2 fold change: -0.053
[7]
  log2 fold change: 0.012
[8]
  log2 fold change: -0.036
[9]
  log2 fold change: -0.086

## UBAP2L isoform 1 (UniProt Q14157)
Chain of UniProt Q14157 (Q14157 whole entry, looked up): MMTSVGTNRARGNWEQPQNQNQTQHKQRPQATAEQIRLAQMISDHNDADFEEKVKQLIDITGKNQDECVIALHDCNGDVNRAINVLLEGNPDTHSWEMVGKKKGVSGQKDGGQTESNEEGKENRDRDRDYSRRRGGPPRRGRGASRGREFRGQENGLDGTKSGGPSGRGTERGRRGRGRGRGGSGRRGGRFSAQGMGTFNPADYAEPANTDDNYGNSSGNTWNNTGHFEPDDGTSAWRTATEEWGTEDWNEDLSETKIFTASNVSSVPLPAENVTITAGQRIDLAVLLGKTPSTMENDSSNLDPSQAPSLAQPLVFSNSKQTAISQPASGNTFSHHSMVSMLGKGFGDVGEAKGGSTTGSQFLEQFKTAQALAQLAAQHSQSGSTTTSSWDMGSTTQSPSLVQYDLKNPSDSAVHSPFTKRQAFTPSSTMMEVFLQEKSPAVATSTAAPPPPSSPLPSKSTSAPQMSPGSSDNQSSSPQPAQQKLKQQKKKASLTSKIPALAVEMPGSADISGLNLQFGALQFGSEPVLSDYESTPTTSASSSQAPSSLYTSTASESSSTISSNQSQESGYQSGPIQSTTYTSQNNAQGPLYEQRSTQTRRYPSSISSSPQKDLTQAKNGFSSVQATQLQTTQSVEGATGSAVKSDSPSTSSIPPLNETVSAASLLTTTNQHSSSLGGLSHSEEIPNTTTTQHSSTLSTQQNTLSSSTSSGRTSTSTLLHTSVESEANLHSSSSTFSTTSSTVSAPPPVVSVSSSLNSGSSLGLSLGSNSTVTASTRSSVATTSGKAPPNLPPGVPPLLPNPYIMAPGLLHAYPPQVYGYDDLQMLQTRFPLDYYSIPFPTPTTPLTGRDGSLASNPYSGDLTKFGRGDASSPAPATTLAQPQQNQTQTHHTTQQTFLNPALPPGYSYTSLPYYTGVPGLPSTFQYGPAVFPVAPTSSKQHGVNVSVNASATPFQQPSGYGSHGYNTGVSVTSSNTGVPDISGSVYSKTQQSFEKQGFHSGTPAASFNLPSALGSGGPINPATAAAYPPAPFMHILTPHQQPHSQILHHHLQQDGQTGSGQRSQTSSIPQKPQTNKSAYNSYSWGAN
erlotinib
  log2 fold change: -0.126
[1]
  log2 fold change: 0.013
[2]
  log2 fold change: -0.003
[3]
  log2 fold change: 0.083
[4]
  log2 fold change: -0.06
[5]
  log2 fold change: -0.023
[6]
  log2 fold change: 0.04
[7]
  log2 fold change: -0.024
[8]
  log2 fold change: -0.082
[9]
  log2 fold change: 0.017

## VPS18 (UniProt Q9P253)
erlotinib
  log2 fold change: 0.026
[1]
  log2 fold change: 0.065
[2]
  log2 fold change: 0.019
[3]
  log2 fold change: 0.023
[4]
  log2 fold change: 0.04
[5]
  log2 fold change: 0.04
[6]
  log2 fold change: -0.086
[7]
  log2 fold change: -0.012
[8]
  log2 fold change: -0.006
[9]
  log2 fold change: -0.024

## TMTC3 (UniProt Q6ZXV5)
Chain of UniProt Q6ZXV5 (Q6ZXV5 whole entry, looked up): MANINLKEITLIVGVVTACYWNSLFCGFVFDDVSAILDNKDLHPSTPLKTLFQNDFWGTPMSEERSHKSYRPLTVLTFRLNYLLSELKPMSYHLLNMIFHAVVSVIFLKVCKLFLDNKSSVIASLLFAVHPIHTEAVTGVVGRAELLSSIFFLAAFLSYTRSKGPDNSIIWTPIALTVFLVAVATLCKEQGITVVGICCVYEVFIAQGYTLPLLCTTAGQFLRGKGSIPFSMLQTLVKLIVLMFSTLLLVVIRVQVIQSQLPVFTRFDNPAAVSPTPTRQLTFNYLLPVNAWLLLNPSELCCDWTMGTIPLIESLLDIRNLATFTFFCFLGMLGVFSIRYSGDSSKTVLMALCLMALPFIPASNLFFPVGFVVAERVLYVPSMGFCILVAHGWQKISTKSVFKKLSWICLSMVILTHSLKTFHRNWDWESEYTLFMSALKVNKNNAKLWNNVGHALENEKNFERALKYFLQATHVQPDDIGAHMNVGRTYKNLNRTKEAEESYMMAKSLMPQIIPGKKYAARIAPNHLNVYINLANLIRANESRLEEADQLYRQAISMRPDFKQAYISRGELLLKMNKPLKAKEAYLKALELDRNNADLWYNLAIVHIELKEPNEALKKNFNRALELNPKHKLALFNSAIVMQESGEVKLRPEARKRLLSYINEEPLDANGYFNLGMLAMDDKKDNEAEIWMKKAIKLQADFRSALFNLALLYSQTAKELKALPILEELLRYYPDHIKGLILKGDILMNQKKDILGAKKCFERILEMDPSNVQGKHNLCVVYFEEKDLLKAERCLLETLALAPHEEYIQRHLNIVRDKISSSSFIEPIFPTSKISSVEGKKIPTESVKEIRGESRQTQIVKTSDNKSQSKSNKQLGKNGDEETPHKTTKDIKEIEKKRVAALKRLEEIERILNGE
erlotinib
  log2 fold change: 0
[1]
  log2 fold change: 0
[2]
  log2 fold change: 0.007
[3]
  log2 fold change: 0.023
[4]
  log2 fold change: 0.042
[5]
  log2 fold change: 0.002
[6]
  log2 fold change: 0.001
[7]
  log2 fold change: -0.001
[8]
  log2 fold change: -0.064
[9]
  log2 fold change: -0.014

## VPS72 isoform 2 (UniProt Q15906)
erlotinib
  log2 fold change: -0.017
[1]
  log2 fold change: -0.062
[2]
  log2 fold change: 0.053
[3]
  log2 fold change: -0.108
[4]
  log2 fold change: 0.04
[5]
  log2 fold change: -0.094
[6]
  log2 fold change: -0.054
[7]
  log2 fold change: -0.134
[8]
  log2 fold change: 0.056
[9]
  log2 fold change: 0.028

## VPS8 (UniProt Q8N3P4)
Chain of UniProt Q8N3P4 (Q8N3P4 whole entry, looked up): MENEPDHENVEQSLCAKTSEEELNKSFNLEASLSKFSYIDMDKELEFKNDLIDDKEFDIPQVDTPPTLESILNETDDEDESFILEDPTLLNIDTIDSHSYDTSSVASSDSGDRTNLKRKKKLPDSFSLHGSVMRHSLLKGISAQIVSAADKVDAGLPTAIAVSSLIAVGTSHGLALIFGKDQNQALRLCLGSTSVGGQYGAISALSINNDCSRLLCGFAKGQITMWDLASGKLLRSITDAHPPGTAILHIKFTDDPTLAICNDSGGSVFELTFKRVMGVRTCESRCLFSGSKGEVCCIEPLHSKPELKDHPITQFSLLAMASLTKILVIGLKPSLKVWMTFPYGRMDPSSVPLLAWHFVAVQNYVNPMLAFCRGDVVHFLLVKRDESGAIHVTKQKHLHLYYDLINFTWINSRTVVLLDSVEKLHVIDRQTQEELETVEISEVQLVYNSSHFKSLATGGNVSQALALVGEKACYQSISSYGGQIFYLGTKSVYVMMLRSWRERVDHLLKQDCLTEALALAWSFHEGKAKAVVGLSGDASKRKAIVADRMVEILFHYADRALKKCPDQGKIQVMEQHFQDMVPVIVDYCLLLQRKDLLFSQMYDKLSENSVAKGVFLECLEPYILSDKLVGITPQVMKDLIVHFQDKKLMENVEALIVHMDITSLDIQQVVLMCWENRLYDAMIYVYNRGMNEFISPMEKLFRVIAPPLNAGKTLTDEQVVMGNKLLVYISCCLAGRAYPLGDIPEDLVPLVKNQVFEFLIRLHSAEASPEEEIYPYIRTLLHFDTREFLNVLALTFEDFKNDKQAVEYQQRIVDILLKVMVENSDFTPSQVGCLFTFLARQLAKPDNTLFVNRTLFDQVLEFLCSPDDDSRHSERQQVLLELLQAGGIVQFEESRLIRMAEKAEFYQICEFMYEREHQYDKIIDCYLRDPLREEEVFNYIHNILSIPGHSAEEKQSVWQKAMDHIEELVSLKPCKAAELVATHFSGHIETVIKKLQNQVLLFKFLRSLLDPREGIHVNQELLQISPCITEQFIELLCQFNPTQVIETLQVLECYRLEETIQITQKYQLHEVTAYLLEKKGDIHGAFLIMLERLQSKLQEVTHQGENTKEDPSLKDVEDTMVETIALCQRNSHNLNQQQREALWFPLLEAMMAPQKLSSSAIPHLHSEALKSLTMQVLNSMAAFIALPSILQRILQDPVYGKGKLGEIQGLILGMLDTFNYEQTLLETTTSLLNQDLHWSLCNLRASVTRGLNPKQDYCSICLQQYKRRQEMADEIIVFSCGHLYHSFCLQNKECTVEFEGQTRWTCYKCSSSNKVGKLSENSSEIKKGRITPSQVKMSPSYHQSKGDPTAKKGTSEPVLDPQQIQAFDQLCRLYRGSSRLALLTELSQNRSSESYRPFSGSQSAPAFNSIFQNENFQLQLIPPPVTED
erlotinib
  log2 fold change: 0.005
[1]
  log2 fold change: 0.036
[2]
  log2 fold change: 0.017
[3]
  log2 fold change: -0.024
[4]
  log2 fold change: 0.016
[5]
  log2 fold change: 0.031
[6]
  log2 fold change: 0.041
[7]
  log2 fold change: 0.012
[8]
  log2 fold change: 0.026
[9]
  log2 fold change: 0.027

## UCHL5 isoform 3 (UniProt Q9Y5K5)
erlotinib
  log2 fold change: 0.047
[1]
  log2 fold change: 0.106
[2]
  log2 fold change: 0.415
[3]
  log2 fold change: -0.124
[4]
  log2 fold change: -0.036
[5]
  log2 fold change: 0.125
[6]
  log2 fold change: -0.11
[7]
  log2 fold change: 0.102
[8]
  log2 fold change: 0.207
[9]
  log2 fold change: -0.103

## WARS2 (UniProt Q9UGM6)
erlotinib
  log2 fold change: 0.069
[1]
  log2 fold change: -0.016
[2]
  log2 fold change: 0.034
[3]
  log2 fold change: -0.094
[4]
  log2 fold change: 0.033
[5]
  log2 fold change: 0.006
[6]
  log2 fold change: -0.032
[7]
  log2 fold change: 0.031
[8]
  log2 fold change: 0.027
[9]
  log2 fold change: -0.027

## WDHD1 (UniProt O75717)
erlotinib
  log2 fold change: 0.007
[1]
  log2 fold change: 0.173
[2]
  log2 fold change: 0.093
[3]
  log2 fold change: -0.002
[4]
  log2 fold change: 0.026
[5]
  log2 fold change: 0.038
[6]
  log2 fold change: -0.02
[7]
  log2 fold change: -0.028
[8]
  log2 fold change: -0.031
[9]
  log2 fold change: -0.013

## TTI2 (UniProt Q6NXR4)
erlotinib
  log2 fold change: 0
[1]
  log2 fold change: 0.053
[2]
  log2 fold change: 0.003
[3]
  log2 fold change: -0.035
[4]
  log2 fold change: 0.029
[5]
  log2 fold change: -0.036
[6]
  log2 fold change: -0.095
[7]
  log2 fold change: 0.046
[8]
  log2 fold change: 0.008
[9]
  log2 fold change: -0.028
